# Assay outcomes: PubChem, National Center for Advancing Translational Sciences (NCATS)
# p53 reactivator = qHTS assay for re-activators of p53 using a Luc reporter. H1299 p53-A138V BP100-luciferase reporter, luminescence, 24 h. Potency, µM (top dose mostly 92.2 µM), inactives show at the top dose activity change, positive = activation, usual class: activators. 320,000 compounds, 0.063% hits; also: potency is read from the fitted curve at half-maximal effect; % of control where 0% means no effect; nearly all actives have a fitted effect of over 45% in size
#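 H1299 (p53-null), stable ts p53-A138V + BP100-Luc; 1000 cells/well, Opti-MEM/10% FBS; cpd 4 pt, 1:5; 24 h, 37 deg C, 5% CO2; detection reagent 10 min RT; luminescence.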
# IL2 activator = qHTS of IL-2 Activators. IL-2 activation reporter assay, cell-based qHTS; stimulated with anti-CD3/CD4/CD28 beads; in transgenic mouse T cells. activation, % (series mostly up to about 46 µM). 360,000 compounds, 0.065% hits; in the data active = activation above about 50%; inconclusive = mostly about 30% to 49%; also: 0% is about no effect
#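 First, unstimulated transgenic mouse T cells were exposed to compound for 60 min. Next, anti-CD3/anti-CD4-coated beads with anti-CD28 were added. Finally, after 18 h at 37 degrees C, EGFP and DsRed were imaged.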
# A549 viability = Nrf2 qHTS screen for inhibitors: counterscreen for cytotoxicity; Potency, µM (titrated, usually from 46 µM), for inactives: top-dose activity change, negative = cytotoxicity, hits mostly inhibitors; A549 ARE-Fluc cells, CellTiter-Fluor viability, 18-24 h; 390,000 compounds, 0.16% hits; AID 504648, 2011; also: potency is read from the fitted curve at half-maximal effect; % is scaled to controls: 0 for no effect and ±100 for the full control effect
#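 A549 ARE-Fluc cells in 5% FBS OPTI-MEM, 5000 cells/well, rested 2 h then exposed to compounds in concentration-response for 18-24 h at 37 °C. Viability by CellTiter-Fluor fluorescence (Ex 405/Em 525) after 30 min; luciferase luminescence (BugLite, 15 min, RT) read afterwards.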
# BRCA1 expr act = qHTS Assay to Identify Small Molecule Activators of BRCA1 Expression; MCF7-BRCA1-FFLuc reporter, luminescence, 48 h; response scale: scaled: vehicle 0%, 10 µM genistein 100%; 380,000 compounds, 1.1% hits; Potency, µM (top dose mostly 46.1 µM), for inactives: at the top dose activation, most hits filed as activators; also: potency is read from the fitted curve at half-maximal effect; nearly all actives have a fitted effect of over 80% in size
#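 Luminescence from a BRCA1-driven firefly luciferase in MCF7 cells was read after 48 h compound exposure at 37 C. Data normalized against DMSO and a 10microM genistein activation control, then curve-fitted across the titration.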
# Nrf2 inh = Nrf2 qHTS screen for inhibitors; A549 ARE-Fluc reporter, luciferase luminescence, 18-24 h; Potency, µM (highest dose often 46 µM), for the others: at the highest dose activity change, negative = inhibition, actives largely listed as inhibitors; 360,000 compounds, 2.1% hits; AID 504444, 2011; also: potency is read from the fitted curve at half-maximal effect; % is scaled to controls: 0 for no effect and ±100 for the full control effect; nearly all actives have a fitted effect of over 60% in size
#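 A549 ARE_Fluc cells, 5000/well, 5% FBS OPTI-MEM; compounds in dose-response, 18-24 h at 37 °C/5% CO2; CellTiter-Fluor viability read (Ex 405/Em 525), then BugLite luciferase luminescence = Nrf2 activity.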
# Nrf2 activator = qHTS of Nrf2 Activators; AID 624171, 2012; AREc32 ARE-luciferase reporter (MCF7-derived line), luminescence, 24 h; Potency, µM (highest dose often 46.1 µM), inactives show at the top dose activation, hits mostly activators; 410,000 compounds, 0.31% hits; also: potency is read from the fitted curve at half-maximal effect; % of control where 0% means no effect; nearly all actives have a fitted effect of over 65% in size
#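 AREc32 cells carrying an ARE-driven firefly luciferase, 1000 cells/well in OPTI-MEM with 5% FBS, dosed after overnight attachment and incubated 24 hr at 37 deg C. Steady-Glo luminescence read after 30 min at RT.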
# The depositor's hits bear a star; ? = inconclusive; . = no result given; [ ] = dose if it differs, or a comment. A selection: hits, their analogues and other compounds. The true share with any hit is near 3.2%. Unless noted, calls follow the shape of the dose curve; as a rule, active = well fitted curve in the direction sought with a large enough effect; inconclusive = small, poorly fitted or top-dose-only effect, or another doubt; inactive = no such curve, though single readings can be large; an effect the other way counts as inactive or inconclusive.
SMILES,p53 reactivator,IL2 activator,A549 viability,BRCA1 expr act,Nrf2 inh,Nrf2 activator
O=C(Cn1nnc2ccccc21)c1ccc(Br)cc1,9.9%,2.9,1.8%,?,6.1%,3.4%
CCOC(=O)c1ccc(-c2nnc(-c3ccc(Cl)cc3Cl)o2)cc1,.,-0.8,-0.2%,0.891µM*,?,0.5%
COc1ccccc1N1CCN(Cc2nc(-c3ccc(F)cc3)oc2C)CC1,-2.3%,-4.3,-11.8%,-21.7%,?,4.1%
N#CN1CCC(NS(=O)(=O)c2ccc(F)cc2)CC1,.,.,-2.3%,.,?,.
COc1ccc(-c2csc(NC(=O)Cc3ccccc3F)n2)cc1OC,0.5%,-0.3,?,-35.5%,20.6µM*,2.9%
NC(=S)NN=Cc1nccc2ccccc12,.,-0.8,?,-44.8%,?,19.8%
COc1ccc(NC(=O)CC2Oc3ccc(C)cc3NC2=O)cc1Cl (configuration not stated),.,.,5.7%,.,12.7%,-0.5%
COc1cc(/C=C/c2nc3ccccc3c(=O)[nH]2)ccc1OC(F)F,19.3%,-3.5,-1.7%,3.16µM*,0.7%,-0.3%
COc1ccc(-c2cc(C(=O)Nc3ccccc3N3CCOCC3)c3ccccc3n2)cc1OC,-4.2%,-3.0,-17.4%,-42.5%,14.6µM*,3.8%
O=C(Nc1ccccn1)c1ccc(C(=O)Nc2ccccn2)cc1,-21.1%,0.8,-0.8%,35.5%,1.7%,0.4%
COc1cc(SC)ccc1C(=O)NCCc1c[nH]c2ccccc12,.,-1.3,-16.2%,46.9%,?,2.0%
CCOc1ccc(N=C2NC(=O)S/C2=C\c2ccc(N(C)C)cc2)cc1,?,9.4,.,3.16µM*,?,0.3%
Oc1ccc(CNc2ccccc2)c2cccnc12,3.3%,-2.3,-13.5%,-89.7%,5.17µM*,7.7%
CC(C)Oc1ccccc1C1CC(=O)Nc2cc3c(cc21)OCCO3 (configuration not stated),4.1%,-4.5,?,-90.4%,8.2µM*,-0.7%
O=C(N=c1ccn(-c2nc3ccccc3nc2NS(=O)(=O)c2ccc(Cl)cc2)cc1)c1cccs1,5.7%,244.0*,?,0.9%,-16.3%,-0.3%
COc1ccc(S(=O)(=O)N2CCN(Cc3ccc(Cl)cc3)CC2)cc1,-7.3%,-1.6,-1.9%,-66.2%,?,-0.7%
COc1ccc2c(Sc3ccccc3)c(C(=O)NCCN(C)C)[nH]c2c1,.,.,8.1%,.,10.0%,3.1%
COc1ccc(C(=O)NC(=S)Nc2ccc3c4c(cccc24)CC3)cc1OC,-0.7%,5.6,-15.6%,-17.9%,7.31µM*,-0.8%
CCc1nnc(NC(=O)c2ccc3ncsc3c2)s1,9.0%,0.3,-4.2%,79.1%,-13.1%,-0.1%
CCc1noc(C)c1C(=O)NCCc1ccccc1,?,0.7,1.4%,10µM*,?,0.3%
CC(C)C(=O)Nc1cccc(-c2csc(-c3ccccc3)n2)c1,?,-3.3,6.1%,68.9%,5.3%,5.1%
O=[S+]([O-])(c1ccc(-c2ccccc2)cc1)N1CCN([S+](=O)([O-])c2ccc3c(c2)OCCO3)CC1,.,.,9.9%,.,21.1%,.
Cc1nn(-c2ccc(N3CCCC3)nn2)c(C)c1CCC(=O)Nc1ccc(F)cc1F,.,.,-0.2%,.,?,3.4%
Cc1ccc(C(=O)O)cc1Nc1nc2ccccc2n2nnnc12,.,.,1.1%,.,9.0%,8.8%
COC(=O)c1c(-c2ccccc2)csc1N1C(=O)Nc2ccccc2N1O,3.0%,2.8,6.3%,7.94µM*,?,0.1%
SMILES,p53 reactivator,IL2 activator,A549 viability,BRCA1 expr act,Nrf2 inh,Nrf2 activator
Cc1cc(Nc2cccc(Cl)c2)nc2ccc(NC(=O)c3cncc(Br)c3)cc12,.,.,?,-80.0%,18.4µM*,-2.1%
CCn1nc(C)cc1C(=O)NC1CCCc2c1cnn2-c1ccc(C)c(C)c1 (configuration not stated),-24.5%,-4.7,-13.3%,-69.8%,11.6µM*,-0.3%
CC1CCc2nc3ncn(Cc4cccc(F)c4)c(=O)c3cc2C1 (configuration not stated),.,.,-1.7%,.,.,4.9%
Cn1nc(C(C)(C)C)cc1C(=O)NNC(=O)c1ccc(C(F)(F)F)cc1,-3.4%,-1.0,13.2%,-14.4%,20.6µM*,2.3%
N#Cc1cc2c(nc1SCc1ccncc1)CCC2,?,1.0,2.3%,11.2µM*,-16.9%,0.5%
O=C1CC(c2ccc(Cl)cc2)Sc2nc(-c3ccc(F)cc3)nn21 (configuration not stated),.,.,8.6%,.,11.1%,-0.8%
FC(F)(F)c1ccccc1N/N=C/c1cccnc1,5.1%,-0.5,2.6%,27.8%,?,-0.5%
Cc1c(/C=C(\C#N)C(=O)Nc2cccc(Cl)c2)c2ccccc2n1Cc1ccccc1,.,.,?,.,8.2µM*,0.3%
Oc1cc2cc(-c3csc(-c4ccc(F)cc4)n3)cc3c2n1CCC3,.,.,.,12.6µM*,.,.
Cc1cccc(-n2c(SCC(=O)N3CC(=O)Nc4ccccc43)nc3ccccc3c2=O)c1C,-34.2%,-1.7,-29.3%,-46.9%,23.1µM*,-1.0%
CCN(CC)C(=O)/C=C/c1ccccc1,?,0.4,-1.1%,55.2%,?,0.3%
Cn1cnc2cc(NCc3ccccc3Cl)ccc21,20.9%,-0.5,1.8%,7.94µM*,?,2.0%
CCCCN1CCc2nc(Nc3ccc(OC)cc3OC)ncc2C1,.,.,-0.9%,.,.,-1.4%
CCOC(=O)c1ccc(NC(=O)c2ccccc2)cc1,?,0.4,2.4%,2.82µM*,?,0.7%
COc1ccc(CCN(C)C(=O)COc2ccc(C(=O)c3ccccc3)cc2)cc1OC,-5.1%,-4.3,-11.0%,-24.8%,-23.9%,8.0%
CCc1ccc(NC(=O)Cn2c(=O)c3cc(Cl)ccc3n3nncc23)cc1,.,.,1.6%,8.5%,-16.7%,-0.8%
COc1ccc(OCc2nnc(SCC(=O)N3CCCc4ccccc43)n2-c2ccc(C)cc2)cc1,-2.9%,-2.2,?,-91.1%,23.1µM*,1.9%
COC(=O)C1=C(C)NC(=O)NC1c1cn(-c2ccccc2)nc1-c1cccs1 (configuration not stated),-5.9%,-0.2,-10.7%,-11.0%,-4.1%,3.2%
COc1ccc2c(c1OC)C(=O)OC2Nc1nc(-c2ccc([N+](=O)[O-])cc2)cs1 (configuration not stated),19.7%,-0.7,-6.2%,12.6µM*,?,6.1%
CCN(Cc1ccccc1)C(=O)CCc1nnc(CCCc2ccccc2)o1,9.9%,-0.1,0.7%,11.2µM*,?,4.2%
CCc1ccccc1Nc1cc(C(=O)NCc2ccc(C)cc2)c2ccccc2n1,.,.,-3.9%,.,?,3.6%
